Results: PubChem BioAssay (NCI)
The panel holds about 83,000 compounds, 20% with a hit somewhere; the sample as a whole holds those more often.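 Step 1: grow cells in 96-well plates. Step 2: add test compound at a single concentration. Step 3: incubate 48 h. Step 4: record percent growth.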 Unmarked numbers belong to inactive results. Calls of active or inactive are those of the source. The calls were made as follows: active = growth percent below 10; inactive = the rest.

What was measured:
Test in all cases: NCI-60 one-dose screen, 48 h (100 = growth as untreated, 0 = no growth, -100 = all killed)
Conditions in all cases: 10 µM
HCT-15 colon = system: HCT-15 colon
SNB-75 CNS = system: SNB-75 CNS
SNB-19 CNS = system: SNB-19 CNS
U251 CNS = system: U251 CNS
PC-3 prostate = system: PC-3 prostate
SK-MEL-5 melanoma = system: SK-MEL-5 melanoma
SK-MEL-28 melanoma = system: SK-MEL-28 melanoma
UACC-62 melanoma = system: UACC-62 melanoma
LOX IMVI melanoma = system: LOX IMVI melanoma

| Structure (SMILES) | growth (HCT-15 colon) | growth (SNB-75 CNS) | growth (SNB-19 CNS) | growth (U251 CNS) | growth (PC-3 prostate) | growth (SK-MEL-5 melanoma) | growth (SK-MEL-28 melanoma) | growth (UACC-62 melanoma) | growth (LOX IMVI melanoma) |
| --- | --- | --- | --- | --- | --- | --- | --- | --- | --- |
| Nc1nnc(-c2c[nH]c3ncccc23)c(-c2c[nH]c3ccc(Br)cc23)n1 | 56.5% | 28.2% | 40.8% | 37.5% | 56.9% | -33.5% (active) | 54% | – | – |
| O=c1cc(-c2ccccc2)oc2cc(OCCCCNCc3ccccc3)cc(O)c12 | -86.1% (active) | 53.4% | – | -64.7% (active) | -8.47% (active) | -99.9% (active) | -69.7% (active) | -68.7% (active) | -99.9% (active) |
| CCN1CCN(c2ccc(NC(=O)Nc3ccc(-c4cc(C(=O)NC)c5ncccc5n4)cc3)cc2C(F)(F)F)CC1 | -100% (active) | -95% (active) | -100% (active) | -96.3% (active) | -77.9% (active) | -100% (active) | -100% (active) | -99% (active) | -100% (active) |
